Shown are actives, neighbours in structure and some others; about 10% of the full set was active somewhere.
G9a block – blocks human histone lysine methyltransferase G9a; AID 504332; G9a H3K9 monomethylation, AlphaScreen, 2 h; Q96KQ7; Potency, µM (highest dose often 102 µM), inactives show at the highest dose activity, negative = inhibition, usual class: inhibitors; hit rate 8.8% among 350,000; also: potency is read from the fitted curve at half-maximal effect; % is scaled to controls: 0 for no effect and ±100 for the full control effect; nearly all actives have a fitted effect of over 75% in size
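Chemiluminescent proximity detection of H3K9 monomethylation, read after 10 min bead incubation in the dark. Reaction: 20 nM G9a, 500 nM biotin-H3K9 peptide, 20 uM SAM cofactor, 2 h, room temperature, following 15 min enzyme-compound preincubation.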
Six1-Eya2 blk – inhibitors of human Six1/Eya2 interaction | activity change, % (concentration not given with the values) | AlphaScreen GST-Six1/His-Eya2 binding, biochemical; stronger effect = lower value | hit rate 0.56% among 360,000 | Q15475+O00167; in the data active = activity change below about -65%; inconclusive = mostly about -30% to -63%; also: % is scaled to controls: 0 for no effect and ±100 for the full control effect
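GST-Six1 + His-Eya2 (5X stock: 250/500 nM); Tris pH 8.0, 300 mM NaCl, 0.05% BSA, 0.02% Tween 20; GSH donor/Ni acceptor beads; 1 h 37 °C dark; AlphaScreen readout.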
BAZ2B inh – BAZ2B (human) inhibition | Q9UIF8 | AlphaScreen BAZ2B-H3K14Ac peptide displacement | Potency, µM (highest dose often 114 µM), without a hit: at the highest dose activity change, negative = inhibition, most hits filed as inhibitors | hit rate 4.4% among 360,000; also: potency is read from the fitted curve at half-maximal effect; % is scaled to controls: 0 for no effect and ±100 for the full control effect; nearly all actives have a fitted effect of over 60% in size
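BAZ2B 50 nM plus b-H3(5-23)K14Ac 50 nM, PBS pH 7.4/0.01% Tween-20, 30 min RT; compound added (max 110 uM), 30 min RT; streptavidin donor/Ni-chelate acceptor beads 10 ug/mL final, 20 min dark; AlphaScreen read.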
JMJD2A Tudor – blocks the human JMJD2A Tudor domain; O75164; AlphaScreen JMJD2A-Tudor / H3K4me3 peptide binding; Potency, µM (top dose mostly 114 µM), for the others: at the top dose activity change, negative = inhibition, most hits filed as inhibitors; hit rate 4.4% among 390,000; AID 504339; also: potency is read from the fitted curve at half-maximal effect; % is scaled to controls: 0 for no effect and ±100 for the full control effect; nearly all actives have a fitted effect of over 50% in size
Target sequence (O75164 whole entry, looked up, the tested form may be a part): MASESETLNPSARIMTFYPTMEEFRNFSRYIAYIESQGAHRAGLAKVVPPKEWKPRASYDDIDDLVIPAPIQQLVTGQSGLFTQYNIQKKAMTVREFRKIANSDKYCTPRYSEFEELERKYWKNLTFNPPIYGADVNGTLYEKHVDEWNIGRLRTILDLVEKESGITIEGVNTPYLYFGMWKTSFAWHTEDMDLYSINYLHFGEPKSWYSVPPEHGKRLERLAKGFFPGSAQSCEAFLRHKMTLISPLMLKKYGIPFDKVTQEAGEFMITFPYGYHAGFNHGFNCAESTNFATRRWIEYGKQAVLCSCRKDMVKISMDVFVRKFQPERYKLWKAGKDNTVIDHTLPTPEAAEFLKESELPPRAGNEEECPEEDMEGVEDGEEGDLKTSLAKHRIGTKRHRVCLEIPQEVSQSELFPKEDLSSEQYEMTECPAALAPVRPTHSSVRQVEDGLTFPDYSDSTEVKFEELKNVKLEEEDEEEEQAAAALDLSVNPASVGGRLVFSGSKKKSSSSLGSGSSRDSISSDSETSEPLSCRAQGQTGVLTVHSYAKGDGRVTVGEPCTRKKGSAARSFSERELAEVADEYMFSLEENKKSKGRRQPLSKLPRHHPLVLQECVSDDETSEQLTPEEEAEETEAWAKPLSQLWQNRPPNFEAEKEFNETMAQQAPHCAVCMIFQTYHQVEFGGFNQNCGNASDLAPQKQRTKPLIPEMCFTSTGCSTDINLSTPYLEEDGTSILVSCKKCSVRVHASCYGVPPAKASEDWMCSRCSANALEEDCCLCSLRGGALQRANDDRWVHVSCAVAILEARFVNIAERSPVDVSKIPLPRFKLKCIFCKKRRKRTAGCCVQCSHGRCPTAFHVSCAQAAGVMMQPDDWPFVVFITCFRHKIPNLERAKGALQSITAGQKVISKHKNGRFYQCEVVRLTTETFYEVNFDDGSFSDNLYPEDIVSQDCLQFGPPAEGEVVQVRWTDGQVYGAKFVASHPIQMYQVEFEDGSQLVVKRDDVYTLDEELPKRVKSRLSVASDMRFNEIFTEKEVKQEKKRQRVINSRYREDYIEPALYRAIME
HP1b binding inh – blocks HP1-beta chromodomain binding to methylated histone tails; P83916; AlphaScreen HP1-beta / biotin-H3K9me3 peptide binding; Potency, µM (series often up to 114 µM), inactives show at the top dose activity change, negative = inhibition, most hits filed as inhibitors; hit rate 0.56% among 390,000; also: potency is read from the fitted curve at half-maximal effect; nearly all actives have a fitted effect of over 70% in size
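Compound inhibition of the preformed complex between 50 nM HP1-beta and 50 nM biotinylated H3K9me3 peptide was read by AlphaScreen. Buffer was PBS pH 7.4 with 0.01% Tween-20. Incubations ran 30 min at room temperature, with 10 ug/mL donor/acceptor beads.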
CtBP-E1A inh – inhibitors of CtBP/E1A interaction; AlphaScreen GST-E1A/His-CtBP binding, 1536-well; stronger effect = lower value; activity change, % (concentration not given with the values); hit rate 0.49% among 340,000; in the data active = activity change below about -65%; inconclusive = mostly about -30% to -63%; also: % is scaled to controls: 0 for no effect and ±100 for the full control effect
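AlphaScreen with 125 nM GST-E1A and 125 nM His-CtBP (5X stocks) in Tris pH 8.0, 300 mM NaCl, BSA, Tween 20, TCEP. Compounds preincubated 2 h at 37 deg C, then glutathione donor/nickel acceptor beads added for 1 h at 37 deg C in dark.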
* = called active by the depositor; ? = inconclusive; / = not tested or not shown; [ ] = another dose, or the depositor's remark. Unless noted, calls follow the shape of the dose curve; as a rule, active = well fitted inhibition curve with a large enough effect; inconclusive = small, poorly fitted or top-dose-only effect; inactive = no such curve, though single readings can be large or run the other way.

SMILES	G9a block	Six1-Eya2 blk	BAZ2B inh	JMJD2A Tudor	HP1b binding inh	CtBP-E1A inh
Cc1cc(Cl)c(OCCn2ccnc2)c(Br)c1	/	-4.5	?	17.8µM*	?	5.7
CSc1ccccc1NC(=O)c1ccc([N+](=O)[O-])cc1	31.6µM*	-23.7	?	-32.9%	?	-14.3
COc1ccc(C)cc1NC(=O)CSc1nc(=O)n(Cc2ccncc2)c2c1CCC2	15.0%[59 µM]	/	-3.3%	-17.2%	7.7%	/
O=C(/C=C/c1ccco1)NCC1OCCc2ccccc21 (stereo not drawn)	4.8%[12.7 µM]	?	44.7µM*	50.1µM*	31.6µM*	-10.7
O=C1c2cc(Cl)ccc2-c2c(O)cc(Cl)cc21	/	-14.2	/	?	-16.8%[57 µM]	-14.4
Cc1cc(/C=C(\C#N)C(=O)O)c(C)n1CC1CCCO1 (stereo not drawn)	?	-2.5	-30.9%	14.1µM*	?	/
Cc1cccc(NCc2nc3ccccc3n2Cc2ccccc2)c1	?	-16.1	?	?	-0.2%	-5.4
CN(C)c1ccc(CNC(=O)c2ccc(CNc3c(N4CCCCC4)c(=O)c3=O)cc2)cc1	44.7µM*	-1.8	-8.8%	?	6.5%	-24.7
S=c1[nH]nc(-c2cccc(Cl)c2)n1Cc1ccccc1	?	-11.3	-35.4%	?	35.6%	-6.5
COc1ccc(-c2cn(/N=C/c3ccc(Cl)cc3Cl)c(N)n2)cc1	35.5µM*	-10.6	-12.1%	-19.3%	3.0%	-5.0
O=C(CN1C(=O)/C(=C/c2ccco2)SC1=S)NC1CCS(=O)(=O)C1 (stereo not drawn)	39.8µM*	?	?	?	-34.2%	?
COC(=O)c1ccc(NC(=S)NC2c3ccccc3CC2O)cc1 (stereo not drawn)	50.1µM*	11.8	1.5%	-3.5%	-7.5%	-5.4
OCCN(CCO)c1ccc2ccccc2c1	?	1.0	-25.4%	-27.6%	11.0%	-6.3
CCC(c1nnnn1C1CCCC1)N1CCN(c2ccccc2F)CC1 (stereo not drawn)	-36.1%[12.7 µM]	-3.8	-28.5%	-5.0%	41.6%	4.0
COc1ccc(OC)c(NC(=O)Cn2cnc3sc(C)c(S(=O)(=O)N4CCN(c5ccccc5OC)CC4)c3c2=O)c1	5.8%[59 µM]	/	-0.7%	-20.1%	13.7%	/
Cc1ccc(CNn2cn[nH]c2=S)cc1	/	3.0	/	8.91µM*	37.7%	/
Clc1cccc(CN2CCCCCC2)c1	11.2µM*	0.4	?	39.8µM*	-36.8%	/
CCc1ccc(NC(=O)c2ccc(F)c(S(=O)(=O)N3CCN(c4ccc(OC)cc4)CC3)c2)cc1	0.4%[59 µM]	/	-0.8%	-7.0%	19.4%	/
Cc1ccc(OCC(=O)Nc2cc(C(=O)O)cc(C(=O)O)c2)cc1C	?	-0.7	-12.8%	8.91µM*	-11.1%	2.0
Cc1cccc(Cn2c(N3CCN(C)CC3)nc3c2c(=O)n(C)c(=O)n3C)c1	20µM*	-19.7	-36.7%	-12.9%	16.6%	-0.2
COc1ccc(NCC(=O)Nc2ccc(Br)cc2F)c(OC)c1	/	-16.5	39.8µM*	56.2µM*	?	?
CC(C)N(C(=O)[C@H]1C[C@H](CC(=O)NCc2ccco2)C(=O)N2CCc3c([nH]c4cc(-c5ccco5)ccc34)[C@]12C)C(C)C	/	-21.5	/	56.2µM*	?	-23.3
O=C(CN1CCOCC1)N/N=C/c1c(O)ccc2ccccc12	-12.7%	-94.6*	44.7µM*	-11.5%	52.3%	-93.1*
